Data reported in PubChem BioAssay (NCI).
About 83,000 compounds went through this panel and 20% of them were active in at least one assay; those are over-represented in the sample as a whole.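 Testing used 96-well plates and a 48-hour single-concentration exposure. Example: -40 means 40% of the starting cells died.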 Active and inactive are the calls of the source. How the source made its calls: active means growth percent below 10; inactive means the rest.

Tests used:
Assay in all cases: NCI-60 one-dose screen, 48 h (100 = growth as untreated, 0 = no growth, -100 = all killed)
Details in all cases: 10 µM unless noted
NCI-H23 lung = tested on: NCI-H23 lung
NCI-H226 lung = tested on: NCI-H226 lung
NCI-H322M lung = tested on: NCI-H322M lung
HOP-62 NSCLC = tested on: HOP-62 NSCLC
NCI-H460 lung = tested on: NCI-H460 lung
HOP-92 NSCLC = tested on: HOP-92 NSCLC
NCI-H522 lung = tested on: NCI-H522 lung
A549/ATCC NSCLC = tested on: A549/ATCC NSCLC
786-0 renal = tested on: 786-0 renal
COLO 205 colon = tested on: COLO 205 colon

Measured: growth

CCCC(O)Cn1ncc(C(=O)OCC)c1NC(=O)NCc1cccc(F)c1 (stereo not given)
inactive: NCI-H23 lung 91.2% | NCI-H226 lung 112% | NCI-H322M lung 93% | HOP-62 NSCLC 100% | NCI-H460 lung 107% | HOP-92 NSCLC 71.3% | NCI-H522 lung 58.6% | A549/ATCC NSCLC 88.4% | 786-0 renal 73.4% | COLO 205 colon 111%

Cc1ccc(/C=C2\CN(C(=O)C(Cl)Cl)C/C(=C\c3ccc(C)cc3)C2=O)cc1
active: NCI-H23 lung -35.9% | NCI-H226 lung -11.7% | NCI-H322M lung -53.7% | HOP-62 NSCLC -16.4% | NCI-H460 lung -56.1% | HOP-92 NSCLC -47.9% | NCI-H522 lung -37.3% | A549/ATCC NSCLC 2.86% | 786-0 renal -68.6% | COLO 205 colon -63%

CC1(C)CC[C@]2(C(=O)N3CCOCC3)CC[C@]3(C)C(=CC[C@@H]4[C@@]5(C)C/C(=C/c6ccncc6)C(=O)C(C)(C)[C@@H]5CC[C@]43C)[C@@H]2C1
active: NCI-H226 lung -20.4% | NCI-H460 lung -21.8% | HOP-92 NSCLC -6.7% | NCI-H522 lung -1.2% | COLO 205 colon -21.1%
inactive: NCI-H23 lung 19.5% | NCI-H322M lung 40.9% | HOP-62 NSCLC 19.8% | A549/ATCC NSCLC 15.2% | 786-0 renal 26.2%

O=C1NC(=Nc2ccc(O)cc2)S/C1=C\c1cccs1
active: NCI-H460 lung 3.62% | HOP-92 NSCLC -7.99%
inactive: NCI-H23 lung 47.4% | NCI-H226 lung 57.4% | NCI-H322M lung 35.3% | HOP-62 NSCLC 46.7% | NCI-H522 lung 15.5% | A549/ATCC NSCLC 35.4% | 786-0 renal 20.2% | COLO 205 colon 105%

Nc1nc(C(=O)N/N=C/c2ccc(N3CCOCC3)cc2)nn1-c1ccc(S(N)(=O)=O)cc1
inactive: NCI-H23 lung 100% | NCI-H226 lung 96.7% | NCI-H322M lung 106% | HOP-62 NSCLC 103% | NCI-H460 lung 110% | HOP-92 NSCLC 97.7% | NCI-H522 lung 101% | A549/ATCC NSCLC 100% | 786-0 renal 95.7% | COLO 205 colon 120%

Cn1cc(-c2nonc2-c2c[nH]c3ccccc23)c2ccccc21
active: NCI-H460 lung 4.95% | HOP-92 NSCLC 5.1% | NCI-H522 lung -5.43% | COLO 205 colon -22.7%
inactive: NCI-H23 lung 29.7% | NCI-H226 lung 44.5% | NCI-H322M lung 33.9% | HOP-62 NSCLC 14.3% | A549/ATCC NSCLC 18.3% | 786-0 renal 23%

NS(=O)(=O)c1ccc(N/C=C/C(=O)c2cc3ccccc3oc2=O)cc1
inactive: NCI-H23 lung 88% | NCI-H226 lung 86.9% | NCI-H322M lung 92.9% | HOP-62 NSCLC 84.7% | NCI-H460 lung 96.8% | HOP-92 NSCLC 76.1% | NCI-H522 lung 96.3% | A549/ATCC NSCLC 97.1% | 786-0 renal 96.1% | COLO 205 colon 102%

N#Cc1c(-c2cccc([N+](=O)[O-])c2)cc(-c2ccc(Nc3nc(Nc4ccc(F)cc4)nc(Nc4ccc(F)cc4)n3)cc2)nc1N
inactive: NCI-H23 lung 98.6% | NCI-H226 lung 123% | NCI-H322M lung 97.9% | HOP-62 NSCLC 85.9% | NCI-H460 lung 146% | HOP-92 NSCLC 55.4% | NCI-H522 lung 104% | A549/ATCC NSCLC 86% | 786-0 renal 94.6% | COLO 205 colon 117%

N=C(N)c1ccc(-c2ccc(-c3ccc(Cl)cc3Cl)s2)cc1F
inactive: NCI-H23 lung 18.9% | NCI-H226 lung 93.2% | HOP-92 NSCLC 43%
active: NCI-H322M lung -43.8% | HOP-62 NSCLC -0.426% | NCI-H460 lung -72.4% | NCI-H522 lung -44.2% | A549/ATCC NSCLC -55.8% | 786-0 renal -78.8% | COLO 205 colon -47.2%

CCN(CC)CCCC(C)Nc1ccc2cc(OC)ccc2n1 (stereo not given)
inactive: NCI-H23 lung 107% | NCI-H226 lung 107% | NCI-H322M lung 94.7% | HOP-62 NSCLC 91.4% | NCI-H460 lung 108% | HOP-92 NSCLC 91.5% | NCI-H522 lung 99.1% | A549/ATCC NSCLC 85.4% | 786-0 renal 98.9% | COLO 205 colon 107%

COc1ccc2nc(SCC(=O)Nc3ccccc3C)[nH]c2c1
inactive: NCI-H23 lung 101% | NCI-H226 lung 92.2% | NCI-H322M lung 90% | HOP-62 NSCLC 90% | NCI-H460 lung 104% | HOP-92 NSCLC 83.2% | NCI-H522 lung 87.9% | A549/ATCC NSCLC 84% | 786-0 renal 99.9% | COLO 205 colon 113%

COc1ccc(-c2oc(=O)ccc2-c2cc(OC)c(OC)c(OC)c2)cc1O
active: HOP-62 NSCLC -15.8% | NCI-H460 lung 4.04% | NCI-H522 lung -0.118%
inactive: NCI-H23 lung 49% | NCI-H226 lung 64.1% | NCI-H322M lung 41.6% | HOP-92 NSCLC 103% | A549/ATCC NSCLC 26% | 786-0 renal 20.5% | COLO 205 colon 45.2%

Cc1c2ccccc2nc2c1ccc1cccnc12
inactive: NCI-H23 lung 74.5% | NCI-H226 lung 96.5% | NCI-H322M lung 101% | HOP-62 NSCLC 105% | NCI-H460 lung 73.8% | HOP-92 NSCLC 106% | NCI-H522 lung 63.5% | A549/ATCC NSCLC 59.8% | 786-0 renal 95.8% | COLO 205 colon 50.8%

O=C(c1ccc(Cl)cc1Cl)N1c2ccccc2Sc2ccccc21
inactive: NCI-H23 lung 73.5% | NCI-H226 lung 68% | NCI-H322M lung 85.2% | HOP-62 NSCLC 64.7% | NCI-H460 lung 18.3% | HOP-92 NSCLC 71.5% | NCI-H522 lung 63.7% | A549/ATCC NSCLC 54.2% | 786-0 renal 67% | COLO 205 colon 45%
